Screening results (PubChem BioAssay)
A selection: hits, their analogues and other compounds. The true share with any hit is near 7.2%.
LASV entry inh: blocks Lassa virus binding to or entry into cells; Lassa virus pseudotype entry inhibition, cell reporter; Potency, µM (highest dose often 37.9 µM), without a hit: top-dose activity change, negative = inhibition, most hits filed as inhibitors; hit rate 1.2% among 300,000; AID 540256; calls by dose curve; tested in HEK293 cells; note: nearly all actives have a fitted effect of over 50% in size
Sm TGR block: S. mansoni TGR enzyme inhibition. hit rate 3% among 360,000. purified TGR, DTNB reduction, TNB absorbance 405 nm. Q962Y6. Potency, µM (series often up to 114 µM), inactives show top-dose activity change, negative = inhibition, usual class: inhibitors. AID 485364; note: nearly all actives have a fitted effect of over 60% in size
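Kinetic colorimetric format: TGR-catalysed, NADPH-driven DTNB reduction monitored via TNB absorbance. Enzyme dispensed at 20 nM; compound exposure 15 min at room temperature before reaction start.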
HCV inh: HCV inhibition. Huh7.5.1 HCVcc-Cre infection, luciferase reporter, 44 h. Potency, µM (doses to about 41.8 µM), without a hit: at the highest dose activity change, negative = inhibition, most hits filed as inhibitors. hit rate 3.4% among 340,000. AID 651820
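A cell-based infection assay in which seeded cells (1,000 per well) receive test compound after 4 h, are inoculated with HCVcc-Cre at approximately 0.5 moi, and are incubated 44 h before luminescence detection.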
FMDV antiviral: foot and mouth disease virus antiviral activity. FMDV antiviral cell-based qHTS. hit rate 1.2% among 410,000. Potency, µM (highest dose often 57.9 µM), for the others: top-dose activity change, negative = inhibition, actives largely listed as inhibitors; calls by dose curve; tested in HEK293T cells; note: read-out not given here; nearly all actives have a fitted effect of over 45% in size
MARV entry inh: Marburg virus entry inhibition. Potency, µM (top dose mostly 37.8 µM), inactives show at the top dose activity change, negative = inhibition, most hits filed as inhibitors. Marburg virus pseudotyped entry inhibition, cell reporter. hit rate 1.8% among 300,000; calls by dose curve; tested in HEK293 cells
RE007 growth inh: less growth of the S. pombe RE007 Vpr strain; S. pombe RE007 Vpr strain, BacTiter-Glo ATP luminescence, 24 h; Potency, µM (top dose mostly 92.2 µM), without a hit: top-dose activity change, negative = less growth, usual class: inhibitors; hit rate 0.21% among 360,000; AID 651644; active = well fitted falling curve with a large enough effect; inconclusive = small, poorly fitted or top-dose-only effect; inactive = no such curve, though single readings can be large or run the other way; note: nearly all actives have a fitted effect of over 50% in size
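Fission yeast strain RE007, carrying one chromosomally integrated HIV-1 vpr copy, was seeded at OD 0.01 in PMG+AL medium with 23 nL pinned compound. After 24 h at 30 °C and 99% humidity, viability was read by BacTiter-Glo luminescence.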
An asterisk follows results filed as active; ? = inconclusive; · = no result given; [ ] = dose if it differs, or a comment. Unless noted, calls come from the whole dose curve; as a rule, active = well fitted curve in the direction sought with a large enough effect; inconclusive = small, poorly fitted or top-dose-only effect, or another doubt; inactive = no such curve, though single readings can be large; an effect the other way counts as inactive or inconclusive. % is set by controls: 0 for no effect and ±100 for the full control effect; potency is the fitted concentration of half-maximal effect.

SMILES	LASV entry inh	Sm TGR block	HCV inh	FMDV antiviral	MARV entry inh	RE007 growth inh
COc1cc2c(cc1Nc1nc(Nc3ccsc3C(N)=O)c3cc[nH]c3n1)N(C(=O)CN(C)C)CCC2(C)C	0.499µM*	·	·	·	·	·
COc1cc(OC)cc(-c2nc3ccccc3c(=O)n2OC(=O)c2ccccc2C)c1	11.2µM*	6.9%	6.5%	-25.6%	?	2.3%
O=C(CSc1ccc(C(F)(F)F)cn1)Nc1ccccc1	4.8%	7.7%	22.0%	-6.2%	12.2%	1.7%
Cc1cc(Cl)c(S(=O)(=O)N2CCSCC2)cc1OCC(=O)NC1CCCCC1	?	-0.4%	6.31µM*	-54.9%	9.2µM*	3.7%
COC(=O)[C@]1(Cc2ccccc2)N[C@H](c2ccc(-c3ccc(F)cc3)cc2)[C@@H]2C(=O)N(C)C(=O)[C@@H]21	·	?	11.2µM*	?	·	-18.5%
COc1ccc(Nc2nc(Nc3ccc(OC)cc3OC)nc(N3CCOCC3)n2)c(OC)c1	-17.6%[46.1 µM]	-4.1%	·	0.0%	1µM*	·
COCCn1c(=O)[nH]c(=O)c2cc(C(=O)c3cc(Cl)ccc3O)cnc21	?	-0.7%	1.78µM*	-9.3%	-25.7%[46.1 µM]	11.4%
O=C(NC1CCCCCC1)c1ccc(CS(=O)(=O)Cc2ccccc2F)o1	·	22.4µM*	-8.6%	0.7%	·	-4.1%
CCOC(=O)c1c(NC(=O)CN(CC)CC)sc2c1CCN(C(=O)OCC)C2	?	4.2%	2.82µM*	?	?	-5.0%
O=C(CCC1CCCC1)N1CCc2c([nH]c3ccccc23)C1c1ccc(Cl)cc1 (centres undefined)	?	14.0%	·	-12.9%	·	·
CN(Cc1ccncn1)C(=O)CC1C(=O)NCCN1Cc1cccc(Oc2ccccc2)c1 (centres undefined)	-17.5%[46.1 µM]	44.7µM*	0.1%	-0.6%	-5.8%[46.1 µM]	7.7%
N=C1C=CC=C2C1=NC1(CCCCC1)N2O	-4.3%	20µM*	-12.2%	·	-3.4%	11.3%
COc1ccc2c(c1)[C@@]1(OCCC=C[C@@H]1C)C(=O)N2CC1CC1	·	·	·	·	-6.7%[14.2 µM]	·
COc1ccccc1S(=O)(=O)c1ccccc1[N+](=O)[O-]	2.6%	32.4%	23.7%	-12.4%	-3.7%	-9.4%
CN(C)C(=S)SSC(=S)N(C)C	·	-33.4%	1.9%	0.0%	·	3.16µM*
CC(=O)Nc1ccc(OC[C@@H](O)CNC(C)C)cc1	·	·	·	3.9%	·	·
CCOC(=O)[C@]12CCC=C1N(Cc1cccc3ccccc13)C(=O)[C@H](CC(=O)NCc1ccc(OC)c(OC)c1)C2	·	·	·	35.5µM*	·	-8.7%
COc1cc(OC)cc(N2C(=O)CC(N3CCC(C(=O)N4CCCCC4)CC3)C2=O)c1 (centres undefined)	19.6%	?	5.6%	-4.3%	?	31.6µM*
Cc1cccc(CNc2cc(-c3ccoc3)ncn2)c1	·	·	·	-18.6%	·	·
O=C(OC(C(=O)Nc1ccc([N+](=O)[O-])cc1Br)c1ccccc1)c1ccccc1 (centres undefined)	-2.4%	0.3%	?	18.5%	3.55µM*	8.2%
CCOc1ccc(CCNC(=O)c2cc3cccc4c3n2CCS4)cc1	?	7.3%	·	-19.4%	·	·
O=C(COc1ccc(Cl)cc1Cl)Nc1ccccn1	0.517µM*	3.5%	?	1.58µM*	?	?
COC(=O)C(C(=O)OC)[C@H]1c2ccccc2[C@@H]2C(=C[C@@H](C)[C@H]3C(=O)N(c4ccccc4)C(=O)[C@H]32)N1C(=O)OC	·	·	·	·	25.3%[14.2 µM]	·
C[N+]12CCC(CC1)[C@H](OC(=O)C(O)(c1ccccc1)c1ccccc1)C2	·	·	·	·	14.2%	·
CCN(CC)c1ccc(C(=O)Nc2cccc(F)c2)cc1	?	3.7%	10µM*	-15.6%	?	?
SMILES	LASV entry inh	Sm TGR block	HCV inh	FMDV antiviral	MARV entry inh	RE007 growth inh
Cc1ccc(C(=O)N/C(=C\c2ccc(Cl)cc2)C(=O)NC2CCCCC2)cc1	-8.7%[46.1 µM]	0.5%	·	3.3%	·	·
N/C(=N\OC(=O)c1ccc(Cl)cc1[N+](=O)[O-])c1ccccn1	?	0.0%	?	-14.4%	?	-16.4%
COc1cccc(NC(=O)Cn2c(-c3nonc3N)nc3ccccc32)c1	0.4%[46.1 µM]	-5.4%	·	-6.8%	0.7%[46.1 µM]	·
Cc1c(C(=O)NCCCc2ccncc2)cnn1-c1nccc(-c2ccccc2F)n1	·	·	·	-19.6%	·	·
COC(=O)C1Cc2ccccc2CN1C(=O)CCl (centres undefined)	?	-102.6%	?	22.4µM*	7.08µM*	-0.4%
CN(C)c1nc(-c2ccc3c(c2)OCO3)nc2ccccc12	·	·	·	14.5%	·	·
C=CC[C@@H](CC(=O)NCCO)C(=O)N[C@@H](C)COC(=O)[C@H](CC=C)CC(=O)OC(C)(C)C	·	·	-2.0%	-24.4%	·	5.9%
O=C(CSc1nnc(-c2cnccn2)n1Cc1ccco1)c1ccc2ccccc2c1	2.0%	25.1µM*	-24.8%	-5.6%	-11.4%	-4.7%
CCOc1ccc(/C=C/C2=Cc3c(sc(NC(=O)CSc4n[nH]c(N)n4)c3C#N)C(C)(C)C2)cc1	-17.3%	?	?	?	?	-6.4%
S=C(NCCc1ccccc1)Nc1ccc(Nc2ccccc2)cc1	?	-10.3%	11.2µM*	-7.7%	?	1.8%
CCN(CC(=O)NCc1ccc(F)cc1)CC(=O)NC1CCCC1	20.1%	-4.5%	0.891µM*	11.4%	13.1%[46.1 µM]	3.0%
COc1cc(C2C3=C(CC(C)(C)CC3=O)Nc3c2c(=O)[nH]c(=O)n3Cc2ccccc2)ccc1O (centres undefined)	3.7%	50.1µM*	-3.9%	-6.4%	16.6%	6.3%
Cc1[nH]n2c(=O)cc(-c3ccc([N+](=O)[O-])cc3)nc2c1-c1ccccc1	?	·	10µM*	-27.5%	?	-1.5%
COc1cc2c(cc1NC(=O)c1ccc3c(c1)OCO3)oc1ccccc12	?	-1.7%	14.1µM*	·	?	-9.0%
COc1ccc(Cl)cc1S(=O)(=O)N1CCN(C(=O)c2cc(-c3ccc(Br)cc3)n[nH]2)CC1	?	-1.2%	·	?	·	·
CCOC(=O)c1c(CSc2ccccc2)oc2ccc(O)cc12	?	-6.5%	?	-20.0%	?	2.1%
CCOn1c(=O)c(-c2cccs2)[n+]([O-])c2ccccc21	5.1%	-28.4%	3.5%	·	21.8%	-24.5%
COc1ccc(OC)c(CN2CCCC(c3nc(-c4ccncc4)ncc3-c3ccccc3C)C2)c1 (centres undefined)	·	·	·	3.7%	·	·
CCOCCn1ccc2c(OCC(=O)Nc3cc(OC)ccc3OC)cccc2c1=O	?	-2.4%	8.91µM*	?	?	16.3%
